# PubChem BioAssay AID463175 (Southern Research Specialized Biocontainment Screening …, 2010)
# Unmarked numbers belong to inactive results.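 How the source made its calls: active means inhibition above 40% at one or more tested concentrations in the dose response counterscreen; inactive means inhibition below 40% at every dose tested.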
# Assay: nmpC-GFP expression in S. Typhimurium, late-stage follow-up, counter-screen for PhoP regulon inhibitor project, synthesized compounds, set 5 (AID 463175)
# Settings: S. Typhimurium non-PhoP-regulated nmpC promoter-GFP fluorescence (growth counterscreen), 4 h; series mostly up to 150 µM; inhibition: at the top concentration
row,Compound,inhibition [%]
1,Cc1ccc(C2Sc3ccccc3N=C3c4ccccc4CC32)cc1 (stereo unspecified),12.7
2,COc1cccc(NC(=O)N2CCCN(Cc3ccccc3F)C2)c1,24.9
3,O=C1C2=C(Nc3ccccc3SC2c2cccc(Br)c2)c2ccccc21 (stereo unspecified),14.8
4,Clc1ccc(C2Sc3ccccc3N=C3c4ccccc4CC32)cc1 (stereo unspecified),1.17
5,O=C1C2=C(Nc3ccccc3SC2c2ccc(Cl)cc2)c2ccccc21 (stereo unspecified),32.2
6,O=C1C2=C(Nc3ccccc3SC2c2cccnc2)c2ccccc21 (stereo unspecified),9.45
